These results are taken from the supplement of paper PMC10681739.

In one assay the target is T1, ETS1 (UniProt P14921).
T1 sequence: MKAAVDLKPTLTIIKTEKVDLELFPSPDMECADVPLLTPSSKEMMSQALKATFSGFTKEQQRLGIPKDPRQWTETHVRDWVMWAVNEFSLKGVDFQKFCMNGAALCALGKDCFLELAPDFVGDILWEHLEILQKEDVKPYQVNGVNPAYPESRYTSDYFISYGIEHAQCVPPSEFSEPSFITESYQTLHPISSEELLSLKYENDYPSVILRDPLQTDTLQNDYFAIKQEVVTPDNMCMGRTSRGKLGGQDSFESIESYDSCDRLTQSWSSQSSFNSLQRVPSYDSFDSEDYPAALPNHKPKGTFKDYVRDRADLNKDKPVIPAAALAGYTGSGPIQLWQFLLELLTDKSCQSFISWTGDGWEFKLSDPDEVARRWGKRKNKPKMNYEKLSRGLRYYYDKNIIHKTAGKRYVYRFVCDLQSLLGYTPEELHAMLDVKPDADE
The assay is described as follows: ETS1 binding intensity (PBM fluorescence), ETS1 alone (arbitrary fluorescence units); higher = stronger binding. The following applies: ETS1 concentration 1 nM; RUNX1 concentration 0 nM.

In assay [1] the target is RUNX1 (UniProt Q01196). The assay is described as follows: RUNX1 binding intensity (PBM fluorescence), RUNX1 alone (arbitrary fluorescence units); higher = stronger binding. The note with it: RUNX1 concentration 2 nM; ETS1 concentration 0 nM. As to the method: (§1)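 Cooperative gcPBM on 36-bp genomic probes with neighbouring ETS1 and RUNX1 sites. Recombinant human RUNX1 (2 nM) was incubated alone or with ETS1 (25 nM) and detected with anti-RUNX1 antibody plus Alexa488 secondary. Values are medians over 4 replicate spots; the RUNX1+ETS1 data were normalised to the RUNX1-only data. The probes sit in constant array flanks that are not printed.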

Assay [2] has as its target RUNX1 (UniProt Q01196). The assay is described as follows: RUNX1 binding intensity (PBM fluorescence) in presence of ETS1, normalised to RUNX1-only experiment (arbitrary fluorescence units); higher = stronger binding. The note with it: RUNX1 concentration 2 nM; ETS1 concentration 25 nM. On the procedure: as §1
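Wherever RUNX1 binding intensity (PBM fluorescence) in presence of ETS1, normalised to RUNX1-only experiment is given: Full-length recombinant human ETS1 or RUNX1 bound to double-stranded 36-bp genomic probes on microarrays, detected by protein-specific primary antibody and Alexa488 secondary, spot fluorescence as median of four replicate spots.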
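Wherever RUNX1 binding intensity (PBM fluorescence), RUNX1 alone is given: Full-length recombinant human RUNX1 bound to double-stranded 36-bp genomic probes on a high-density microarray, scored as Alexa488 fluorescence per spot via anti-RUNX1 antibody, median of four replicate spots.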

Chain of RUNX1 (Q01196 whole entry): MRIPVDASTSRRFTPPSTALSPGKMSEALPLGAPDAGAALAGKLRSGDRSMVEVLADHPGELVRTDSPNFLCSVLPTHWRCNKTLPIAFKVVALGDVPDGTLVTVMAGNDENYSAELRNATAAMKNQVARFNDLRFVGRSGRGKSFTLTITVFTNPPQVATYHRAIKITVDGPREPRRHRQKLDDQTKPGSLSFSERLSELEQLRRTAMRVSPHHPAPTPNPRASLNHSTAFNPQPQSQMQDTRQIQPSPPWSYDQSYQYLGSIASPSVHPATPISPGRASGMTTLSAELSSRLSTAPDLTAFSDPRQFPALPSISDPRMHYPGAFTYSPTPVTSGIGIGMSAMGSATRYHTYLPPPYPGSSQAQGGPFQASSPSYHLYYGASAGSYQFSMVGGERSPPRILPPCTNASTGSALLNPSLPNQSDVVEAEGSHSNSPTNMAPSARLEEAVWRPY

In turn, TCCAGCCCCACCGGAAGTGGATGTGGTTAATCTAGT came in with an ETS1 binding intensity in the assay with ETS1 of 28800. Besides, the RUNX1 binding intensity is 955 in the assay with RUNX1 [1] and 6380 in the assay with RUNX1 [2].

On to ACACCCCAGGAAGTGGCAGAGACCACAACAAGTCAG, for which the ETS1 binding intensity with ETS1 turned out to be 704. Also, the RUNX1 binding intensity turned out to be 874 with RUNX1 [1] and 1910 with RUNX1 [2].

AGTTACAGTAAAGGATGTGGTGAAACAGATGTTTAT: the ETS1 binding intensity with ETS1 turned out to be 847. For the same sequence, the RUNX1 binding intensity was found to be 781 in the assay with RUNX1 [1] and 923 with RUNX1 [2].

In the case of AGTCAAACAGGATGTGGCTGGGGAGGCGGTTGTCAC, the ETS1 binding intensity in the assay with ETS1 worked out at 3750. In addition, the RUNX1 binding intensity with RUNX1 [1] was 725; with RUNX1 [2], 2040.

Sequence GGGTCTCCAGGAAGCCACTCACCACAAACTTTGACA gave an ETS1 binding intensity with ETS1 of 482. In addition, the RUNX1 binding intensity was 1080 with RUNX1 [1] and 1480 with RUNX1 [2].

For the sequence TGAAGTACTAGTCAAGGATGTGGTTTTACATAGCAG, the ETS1 binding intensity in the assay with ETS1 turned out to be 586. Also, the RUNX1 binding intensity in the assay with RUNX1 [1] worked out at 923; with RUNX1 [2] it was 1340.

For TGGCTGCCACTGAGAGGATGTGGTGACAGAGGTGGG, the ETS1 binding intensity with ETS1 is 1700. The RUNX1 binding intensity with RUNX1 [1] was found to be 693; with RUNX1 [2] it was 886.

The sequence TCAATGACAGGAAGTTTTTAAACCACATACGGCTAA showed an ETS1 binding intensity in the assay with ETS1 of 2780. Further, the RUNX1 binding intensity in the assay with RUNX1 [1] stood at 904; with RUNX1 [2], 1810.

Turning to CAGTGAACAGTTTCCTGTTCCTGTGGTTTTGACTTT, in the assay with ETS1, the ETS1 binding intensity was 1230. Besides, the values for the RUNX1 binding intensity in the assay with RUNX1 [1] and in the assay with RUNX1 [2] were 1420 and 3980, respectively.

In the assay with ETS1, GCCGGGCACCCCGGAAGACCGCTGGGAACCGGCTTT registered an ETS1 binding intensity of 1080. The RUNX1 binding intensity with RUNX1 [1] was 656; with RUNX1 [2], 1080.

GTTCTCAGCTTCCTGTTCACAGAGAAACCTCAGACA yielded an ETS1 binding intensity with ETS1 of 1370. Also, the RUNX1 binding intensity was 946 in the assay with RUNX1 [1] and 1390 with RUNX1 [2].

In the assay with ETS1, CAGCTAGCCGGAAGAAGCTGCGGCGACAGCGTCCTG registered an ETS1 binding intensity of 1690. The figures for the RUNX1 binding intensity in the assay with RUNX1 [1] and with RUNX1 [2] were 759 and 1020, respectively.

Sequence ATCTTTTGATGAGGATGTGGTTTCCAGGCAGGTGCT yielded an ETS1 binding intensity with ETS1 of 836. Moreover, the RUNX1 binding intensity with RUNX1 [1] came to 902; in the assay with RUNX1 [2], 1620.

The sequence CAGTTTGCCCCGGATGTTGACCGCCTTGAAGTCGTA returned an ETS1 binding intensity with ETS1 of 4170. Also, the values for the RUNX1 binding intensity with RUNX1 [1] and with RUNX1 [2] were 910 and 1380, respectively.

With TACATAGGCGGAAGTGGCCTGCGGGCGCCGGAGTTG, the ETS1 binding intensity with ETS1 is 3980. The RUNX1 binding intensity in the assay with RUNX1 [1] came to 714; in the assay with RUNX1 [2] it was 1710.

With CGGCAGGCAAGCAGGAAACCGCGAGTGGAGAAAGGG, the ETS1 binding intensity with ETS1 came to 1960. Also, the figures for the RUNX1 binding intensity with RUNX1 [1] and in the assay with RUNX1 [2] were 1010 and 1860, respectively.

In the case of GCCGCTGCCTCTTCCTGTGTGGTTTTTCAGGGCTTA, the ETS1 binding intensity with ETS1 was determined as 651. For the same sequence, the RUNX1 binding intensity with RUNX1 [1] is 1050; with RUNX1 [2] it was 2920.

Turning to GCTAGACAGGAAACAGTGAGCTTCTGTGGGCAGGAG, in the assay with ETS1, the ETS1 binding intensity was 2770. Moreover, the RUNX1 binding intensity with RUNX1 [1] is 758; in the assay with RUNX1 [2], 1060.

On to AGCTCCCCTCCCCGGAAACTTGACCACCTAGCCCAG, for which, in the assay with ETS1, the ETS1 binding intensity was found to be 1510. The figures for the RUNX1 binding intensity in the assay with RUNX1 [1] and in the assay with RUNX1 [2] were 875 and 813, respectively.

The sequence CACTCCCCGCATCCGGTCTGCGGCGCGCTCGGGGCC showed an ETS1 binding intensity with ETS1 of 3830. Also, the values for the RUNX1 binding intensity with RUNX1 [1] and in the assay with RUNX1 [2] were 912 and 29400, respectively.

In the assay with ETS1, GAGTGGGCGGAAATCCGTGCCTGGCAGACCACAAAG yielded an ETS1 binding intensity of 1320. Besides, the RUNX1 binding intensity was determined as 765 with RUNX1 [1] and 1500 with RUNX1 [2].
